# Screening data from PubChem.
# Not all results are given here.
# aSyn UTR act = Activators working through SNCA 5'UTR binding (MLPCN) | alpha-synuclein 5'UTR reporter, activators screen | activity score, % (tested at 7.5 µM), hits read low | 300,000 compounds, 7.1% hits; in the data active = activity score below about -60%
# * = called active by the depositor.
SMILES,aSyn UTR act
C=C1C(=O)O[C@@H]2C[C@@H](C)[C@@H]3C=CC(=O)[C@@]3(C)[C@@H](OC(=O)CC(=O)O[C@H]3[C@@H]4C(=C)C(=O)O[C@@H]4C[C@@H](C)[C@@H]4C=CC(=O)[C@]43C)[C@H]12,116
CCOc1cccc(CNCCc2c(C)[nH]c3ccc(OC(F)(F)F)cc23)c1O,113
CCC(CC)NCc1c[nH]c2ccccc12,-62*
O=c1[nH]c(=S)n(C2CC2)c(O)c1C=Nc1ccc2c(c1)OCO2,-141*
CN(C)c1ccc(/C=C2/C(=N\O)C3CCN2CC3)cc1,-133*
CN(C)c1ccc2c(c1)N=C(c1ccco1)OP2(=S)N1CCOCC1 (centres undefined),-130*
COc1cc2c(c(OC)c1OC)-c1ccc(O)c(=O)cc1C(NC(C)=O)CC2 (centres undefined),90
N#Cc1cc2c(nc1SCC(=O)Nc1cc(Cl)ccc1Cl)C1CCN2CC1,-140*
CC[C@@]1(O)C(=O)OCc2c1cc1n(c2=O)Cc2cc3c(NC(=O)CN)cccc3nc2-1,71
NC(=S)c1cn(C2OC(CO)C(O)C2O)c2ncnc(N)c12 (centres undefined),105
CN1C(=O)N(C)C(=O)C2(Cc3cc([N+](=O)[O-])ccc3N(C)C2c2ccccc2)C1=O (centres undefined),-62*
Cc1ccc2nc(N3CCC(C(=O)N4CCC5(CC4)OCCO5)CC3)sc2c1,-78*
CC1(C)CN=C(NCc2ccccc2Cl)S1,-92*
Cc1ccc(-c2nc3ccc(Cl)cc3n2OC(=O)N(C)C)cc1,-129*
COC(=O)c1nc(-c2ccc3c(n2)C(=O)C(N)=C(OC)C3=O)c(N)c(-c2ccc(OC)c(OC)c2O)c1C,97
CCCCCn1c(=O)c(C(=O)Nc2ccccc2S(N)(=O)=O)c(O)c2ccccc21,69
CC[C@@]1(O)C(=O)OCc2c1cc1n(c2=O)Cc2cc3ccccc3nc2-1,116
COc1ccc(-c2cc(C(=O)N3CCC4(CC3)OCCO4)c3ccccc3n2)cc1,-88*
Cc1nc2cc(-c3cccc(F)c3)nn2c(C)c1CCC(=O)N1CCC2(CC1)OCCO2,77
Nc1cc2nc3ccccc3nc2cc1N,-64*
CC1CCC(C(C)C)C(OC(=O)Cn2c(COc3ccccc3)[n+](C)c3ccccc32)C1 (centres undefined),66
CCCCCCCSc1cc(OC)c(CCNC)cc1OC,121
O=C1NC(=O)N(Cc2ccccc2)C(=O)/C1=C/C=C/c1ccco1,-296*
C=CCN=C(SCC(=O)c1ccc(Cl)cc1)c1c(O)n(C)c(=O)n(C)c1=O,-71*
COc1cc(/C=C(/C)[N+](=O)[O-])ccc1OCc1ccccc1Cl,-134*
SMILES,aSyn UTR act
CCN1CCN(c2nc3ccccc3s2)CC1,-131*
CC(=O)O[C@@H]1/C=C/[C@](C)(O)C[C@@H](C)C/C=C/[C@H]2[C@H](O)C(C)=C(C)[C@H]3[C@H](Cc4ccccc4)NC(=O)[C@@]123,117
Cc1cccc(N2C(=O)NC(=O)/C(=C\C=C\c3ccco3)C2=O)c1,-131*
CCN(CC)C(=O)c1ccc(NC(=O)c2cccc(F)c2)cc1,-80*
CC(=O)Nc1ccccc1C(=O)OCc1cccc(F)c1,-85*
Cc1cc(C(=O)Nc2ccc3c(c2)OCCO3)nn1C(C)(C)C,-136*
CN1CCN(c2ccc([N+](=O)[O-])c3no[n+]([O-])c23)CC1,98
CC(=O)O[C@H]1C(=O)[C@@]2(C)C([C@H](OC(=O)c3ccccc3)[C@]3(O)C[C@H](OC(=O)[C@H](O)[C@@H](NC(=O)Cc4ccccc4)c4ccccc4)C(C)=C1C3(C)C)[C@]1(OC(C)=O)CO[C@@H]1C[C@@H]2O (some centres undefined),93
CN(C)c1ccc(/C=C/[N+](=O)[O-])cc1,-74*
CCCCCCCSc1cc(OC)c(CCN(C)C)cc1OC,58
COc1ccc(C2NCc3ccc4c(c3-n3cccc32)OCO4)cc1O (centres undefined),61
C[C@@H]1O[C@@H](O[C@H]2C[C@@H](O)[C@]3(CO)[C@H]4[C@H](O)C[C@]5(C)[C@@H](C6COC(=O)C6)CC[C@]5(O)[C@@H]4CC[C@]3(O)C2)[C@H](O)[C@H](O)[C@H]1O (some centres undefined),115
C=C1C[C@@H]2[C@H](CC[C@]3(C)C(=O)CC[C@@H]23)[C@@]2(C)C=CC(=O)C=C12,-141*
CCc1ccc(-c2nn(Cc3ccccc3)cc2C=O)cc1,-140*
CCOc1ccc2nc(N3CCC(C(=O)N4CCC5(CC4)OCCO5)CC3)sc2c1,-82*
